Laboratory results reported in PubChem BioAssay (NCATS).
Several values for one entry are separate records, joined by “and”; a condition that tells them apart may be missing. Equal values may be shown once. Results filed as inconclusive are left out. Activity calls are given as the source filed them. Unless noted, calls come from the whole dose curve; as a rule, active = well fitted curve in the direction sought with a large enough effect; inconclusive = small, poorly fitted or top-dose-only effect, or another doubt; inactive = no such curve, though single readings can be large; an effect the other way counts as inactive or inconclusive.

Tests used:
[1] = Cell Viability - Jurkat (AID 426;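 active = dose-dependent loss of cell ATP signal giving a full or clear fitted curve, ranked by lower potency value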; note: potency is the fitted concentration of half-maximal effect); conditions: qHTS
Method in brief: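 Jurkat (clone E6-1, human T-cell leukemia) cells, 5000/well in complete medium, were exposed to compound for 40 hr at 37 °C. Viability was read as intracellular ATP by CellTiter-Glo luminescence; AC50 came from Hill fits of concentration-response data.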

[2] = Cell Viability - Hek293 (AID 427;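 active = compounds whose dose-response curve shows a full or clear partial loss of cell viability, called from curve shape rather than a numeric limit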;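 note: potency is the fitted concentration of half-maximal effect; cells exposed to compound for 40 hours at 37 °C before reading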); conditions: qHTS
Method in brief: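 Luminescent ATP read-out (CellTiter-Glo, 20 min RT) after 40 hr compound exposure at 37 °C in complete medium. Signal normalized to DMSO (basal) and 100 uM tamoxifen (100% inhibition); concentration-response fitted with the standard Hill equation to give AC50.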

[3] = Cellular Toxicity (caspase-3) H-4-II-E (AID 663); conditions: H-4-II-E rat hepatoma, scaled: DMSO 0%, 100 µM tamoxifen 100%; series mostly up to 92.2 µM;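 note: cells exposed to compound for 16 hr before readout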
Method in brief: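 Rat hepatoma H-4-II-E cells (1500/well) plated 5 hr, then exposed to compound titrations for 16 hr at 37 °C. Caspase-Glo 3/7 luminescence read after 20 min at RT; data normalized to DMSO and 100 uM tamoxifen, AC50 from Hill fits.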

[4] = Cellular Toxicity (caspase-3) N2a (AID 665); conditions: N2a cells, luminescence, normalized: DMSO 0%, 10 µM staurosporine 100%; at 92.2 µM (top of the series);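 note: compound exposure lasted 16 h at 37 °C before readout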
Method in brief: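 Mouse N2a neuroblastoma cells (1500/well) were treated with compounds for 16 h at 37 °C, then caspase-3/7 activity was read by Caspase-Glo luminescence after 1 h at room temperature. Data were normalized to DMSO and 10 uM staurosporine; AC50 from Hill fits.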

[5] = MultiTox-Fluor Cytotoxicity Assay - LYMP1-001 - Dead Cells (AID 946); conditions: LYMP1-001 lymphoblastoid cells, dead-cell protease fluorescence; series mostly up to 92.2 µM;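 note: 0% = DMSO and 100% = tetraoctylammonium bromide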
Method in brief: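 AC50 from Hill fit of concentration-response; data normalized to DMSO (basal) and 15 uM tetraoctylammonium bromide (100%). LYMP1-001 lymphoblastoid cells, 2500/well, 16 hr compound at 37 C; dead-cell protease fluorescence, Ex/Em 485/520.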

[6] = Cell Viability - LYMP1-002 - Assay at 16 hr (AID 948); conditions: LYMP1-002 lymphoblastoid cell viability; series mostly up to 92.2 µM;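 note: 0% = DMSO alone and full effect = 92 µM tetraoctylammonium bromide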
Method in brief: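 In this qHTS, lymphoblastoid LYMP1-002 cells (human) receive compounds for 16 hr at 37 C. Viability is taken from CellTiter-Glo ATP luminescence, and AC50 derives from standard Hill fits.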

[7] = MultiTox-Fluor Cytotoxicity Assay - LYMP1-003 - Dead Cells (AID 961); conditions: LYMP1-003 lymphoblastoid cells, dead-cell protease fluorescence; series mostly up to 92.2 µM;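 note: 0% = DMSO and 100% = tetraoctylammonium bromide; nearly all actives have a fitted effect of over 70% in size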
Method in brief: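 Human lymphoblastoid LYMP1-003 cells (2500/well) were treated with compounds for 16 hr at 37 C in complete medium. Dead-cell protease release was read by bis-AAF-R110 fluorescence (Ex/Em 485/520). AC50 came from Hill fits, normalized to DMSO and 15 uM tetraoctylammonium bromide.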

[8] = Cell Viability - LYMP1-003 - Assay at 24 hr (AID 963); conditions: LYMP1-003 lymphoblastoid cell viability; series mostly up to 92.2 µM;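 note: plate controls were DMSO only for no effect and tetraoctylammonium bromide positive control for full effect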
Method in brief: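 Human lymphoblastoid LYMP1-003 cells (2500/well) were rested 5 hr at 37 C, then exposed to compounds in complete medium for 24 hr at 37 C. Cellular ATP was quantified by CellTiter-Glo luminescence, and AC50 values came from Hill fits of concentration-response data.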

[9] = Cell Viability - LYMP2-011 (AID 969); conditions: LYMP2-011 lymphoblastoid cells viability; series mostly up to 92.2 µM;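 note: 0% = DMSO only and full inhibition = 92 µM tetraoctylammonium bromide; nearly all actives have a fitted effect of over 60% in size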
Method in brief: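 Human lymphoblastoid cells (2500/well) were plated in complete medium, preincubated 5 hr at 37 C, then exposed to compounds for 24 hr at 37 C. Intracellular ATP was read by CellTiter-Glo luminescence, and AC50 came from Hill-equation concentration-response fits.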

[10] = Cell Viability - LYMP2-013 (AID 970); conditions: LYMP2-013 lymphoblastoid cells viability; series mostly up to 92.2 µM;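 note: 0% = DMSO only and full inhibition = tetraoctylammonium bromide control; nearly all actives have a fitted effect of over 55% in size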
Method in brief: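 Human lymphoblastoid cells, 2500/well, were preincubated 5 hr at 37 C, then treated with compounds for 24 hr at 37 C in complete medium. Intracellular ATP was read by CellTiter-Glo luminescence; AC50 from Hill-equation fits of concentration-response data.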

[11] = Cell Viability - LYMP2-023 (AID 975); conditions: LYMP2-023 lymphoblastoid cell viability; series mostly up to 92.2 µM;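 note: cellular ATP measured by luciferase luminescence as viability proxy; plate controls were DMSO only for no effect and 92 µM tetraoctylammonium bromide control for full effect; nearly all actives have a fitted effect of over 55% in size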
Method in brief: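 Human lymphoblastoid cells (2500/well) were preincubated 5 hr at 37 C, then exposed to compounds for 24 hr at 37 C in complete medium. Cellular ATP was read by CellTiter-Glo luminescence, and AC50 came from Hill-equation fits.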

[12] = Cell Viability - LYMP2-025 (AID 976); conditions: LYMP2-025 lymphoblastoid cell viability; series mostly up to 92.2 µM;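 note: plate controls were DMSO only for no effect and tetraoctylammonium bromide control for full effect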
Method in brief: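 Human lymphoblastoid LYMP2-025 cells (2500/well) were pre-incubated 5 hr at 37 C, then treated with compounds for 24 hr at 37 C in complete medium. Viability was read as intracellular ATP by CellTiter-Glo luminescence; AC50 from Hill fits.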

[13] = Cell Viability - LYMP2-006 (AID 978); conditions: LYMP2-006 lymphoblastoid cell viability, qHTS; series mostly up to 92.2 µM; note: % is set by controls: 0 for no effect and ±100 for the full control effect; nearly all actives have a fitted effect of over 60% in size
Method in brief: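 In this cytotoxicity screen, the human lymphoblastoid line grew in complete medium with test compounds for 24 hr at 37 C. Cellular ATP served as the viability signal.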

[14] = Cell Viability - LYMP2-008 (AID 980); conditions: LYMP2-008 lymphoblastoid cell viability, qHTS; series mostly up to 92.2 µM; note: % is set by controls: 0 for no effect and ±100 for the full control effect; nearly all actives have a fitted effect of over 60% in size
Method in brief: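 Human lymphoblastoid cells (2500/well) were plated, held 5 hr at 37 C, then exposed to compounds for 24 hr at 37 C in complete medium. Intracellular ATP was read by CellTiter-Glo luminescence; AC50 from Hill-fitted concentration-response.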

[15] = Cell Viability - LYMP2-018 (AID 985); conditions: LYMP2-018 lymphoblastoid cells, viability (qHTS); series mostly up to 92.2 µM;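 note: compound exposure lasted 24 hr at 37 °C; plate controls were DMSO only for no effect and tetraoctylammonium bromide at 92 µM for full effect; nearly all actives have a fitted effect of over 50% in size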
Method in brief: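 Human lymphoblastoid cells (2500/well) were pre-incubated 5 hr at 37 C, then exposed to compounds for 24 hr at 37 C in complete medium. Viability was read as intracellular ATP by CellTiter-Glo luminescence; AC50 values came from Hill-equation fits.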

[16] = Cell Viability - LYMP2-026 (AID 989); conditions: LYMP2-026 lymphoblastoid cell viability, qHTS; series mostly up to 92.2 µM; note: % is set by controls: 0 for no effect and ±100 for the full control effect; nearly all actives have a fitted effect of over 50% in size
Method in brief: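 Human lymphoblastoid cells (2500/well) in complete medium were preincubated 5 hr at 37 C, then exposed to compounds for 24 hr at 37 C. Cellular ATP was read by CellTiter-Glo luminescence; AC50 from Hill-equation fits of concentration-response data.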

[17] = Cell Viability - LYMP1-002 - Assay at 24 hr (AID 993); conditions: LYMP1-002 lymphoblastoid cells viability; series mostly up to 92.2 µM; note: % is set by controls: 0 for no effect and ±100 for the full control effect
Method in brief: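 Human lymphoblastoid LYMP1-002 cells, 2500/well in complete medium, were treated with compounds for 24 h at 37 C; intracellular ATP was read by CellTiter-Glo luminescence. AC50 values came from Hill-equation fits of qHTS concentration-response data.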

[18] = qHTS assay for small molecule agonists of the antioxidant response element (ARE) signaling pathway measured by Nrf2-dependant transcriptional activity - cell viability counter screen (AID 720653; active = well fitted curve in the direction sought with a large enough effect in the repeat runs; an effect the other way counts as inactive or inconclusive; note: % is set by controls: 0 for no effect and ±100 for the full control effect); conditions: ARE-bla HepG2 viability, CellTiter-Glo ATP luminescence, 16 h; hits give low values
Method in brief: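 ARE-bla HepG2 cells treated with compounds for 16 h at 37C; this counter screen measures viability as intracellular ATP by CellTiter-Glo luminescence after 30 min at room temperature.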

[19] = qHTS assay for cell viability of HEK293 cells (AID 743288); conditions: ATP luminescence (CellTiter-Glo), 18 h; max response: hits give low values; note: % is set by controls: 0 for no effect and ±100 for the full control effect; nearly all actives have a fitted effect of over 50% in size
Method in brief: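 Luminescent ATP quantitation served as the viability read-out. Cells (parental HEK293, 2,000/well) received compounds after at least 5 h at 37 C and were exposed for 18 h before a 30 min room-temperature reagent step.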

[20] = qHTS assay for cell viability of the p53RE-bla HCT-116 cell line (AID 743292); conditions: p53RE-bla HCT-116 viability, ATP luminescence, 16 h; series mostly up to 95 µM; note: % is set by controls: 0 for no effect and ±100 for the full control effect; nearly all actives have a fitted effect of over 55% in size
Method in brief: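 CellSensor p53RE-bla HCT-116 cells (4,000/well) pre-incubated 5 h at 37 C, then exposed to compounds in DMSO for 16 h at 37 C. Viability read as ATP content by CellTiter-Glo luminescence after 30 min at room temperature.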

OCC(Br)CBr (stereo not given)
inactive: Potency [1] > 92 µM | Potency [2] > 92 µM | outcome [3] | caspase-3 activation [4] -2.35% | Potency [5] | Potency [6] | Potency [7] | Potency [8] | Potency [9] | Potency [10] | Potency [11] | Potency [12] | Potency [13] | Potency [14] | Potency [15] | Potency [16] | Potency [17] | max response [18] -0.194% | max response [19] 6.86% | Potency [20]

C=C(C)C(=O)OCC1CO1 (stereo not given)
inactive: Potency [1] > 92 µM | Potency [2] > 92 µM | outcome [3] | caspase-3 activation [4] -4.34% | Potency [5] | Potency [6] | Potency [7] | Potency [8] | Potency [9] | Potency [10] | Potency [11] | Potency [12] | Potency [13] | Potency [14] | Potency [15] | Potency [16] | Potency [17] | max response [18] 1.28% | max response [19] 3.25% | Potency [20]

CCC[CH2][Sn]([Cl])([Cl])[Cl]
inactive: Potency [1] > 92 µM | Potency [2] > 92 µM | outcome [3] | caspase-3 activation [4] 0.958% | Potency [5] | Potency [6] | Potency [7] | Potency [8] | Potency [9] | Potency [10] | Potency [11] | Potency [12] | Potency [13] | Potency [14] | Potency [15] | Potency [16] | Potency [17] | max response [18] -3.93% and 8.73% | max response [19] 9.1% and -10.4% | Potency [20]

Cc1ccc(O)c(C)c1
inactive: Potency [1] > 92 µM | Potency [2] > 92 µM | outcome [3] | caspase-3 activation [4] 3.54% | Potency [5] | Potency [6] | Potency [7] | Potency [8] | Potency [9] | Potency [10] | Potency [11] | Potency [12] | Potency [13] | Potency [14] | Potency [15] | Potency [16] | Potency [17] | max response [18] -4.5% and -1.52% | max response [19] -1.16% and -6.96% and -11.5% | Potency [20]

N#CCCCl
inactive: Potency [1] > 92 µM | Potency [2] > 92 µM | outcome [3] | caspase-3 activation [4] -0.53% and -2.33% | Potency [5] | Potency [6] | Potency [7] | Potency [8] | Potency [9] | Potency [10] | Potency [11] | Potency [12] | Potency [13] | Potency [14] | Potency [15] | Potency [16] | Potency [17] | max response [18] 4.67% and 7.37% | max response [19] -10.6% and 0.832% | Potency [20]

COc1ccc(N)cc1
inactive: Potency [1] > 92 µM | Potency [2] > 92 µM | outcome [3] | caspase-3 activation [4] 1.03% and -0.467% | Potency [5] | Potency [6] | Potency [7] | Potency [8] | Potency [9] | Potency [10] | Potency [11] | Potency [12] | Potency [13] | Potency [14] | Potency [15] | Potency [16] | Potency [17] | max response [18] 6.52% and -14.8% | max response [19] 2.27% and -1.78% | Potency [20]

ClC(Cl)=C(Cl)C(Cl)=C(Cl)Cl
inactive: Potency [1] > 92 µM | Potency [2] > 92 µM | outcome [3] | caspase-3 activation [4] -2.34% | Potency [5] | Potency [6] | Potency [7] | Potency [8] | Potency [9] | Potency [10] | Potency [11] | Potency [12] | Potency [13] | Potency [14] | Potency [15] | Potency [16] | Potency [17] | max response [18] 5.78% and -15% | max response [19] 3.55% and -1.89% | Potency [20]
